# Laboratory results published in PubChem BioAssay.
# Several values for one entry are separate records, joined by “and”; a condition that tells them apart may be missing. Identical values can stand only once. Records with an inconclusive call do not appear. Activity calls are given as the source filed them. Unless noted, the rule behind the calls is not given here.
# Legend:
# [1] = P. berghei load reduction in hepatocytes – cell-based, HepG2, luciferase luminescence, HepG2 viability, primary screen (AID 624349; in the data active = parasite load remaining mostly below about 12%, no sharp cut-off; inactive = mostly above about 10%;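 note: 100% = mean of DMSO negative control wells on the same plate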); conditions: P. berghei liver stage in HepG2, luciferase luminescence, concentration not given here; parasite load remaining: stronger effect = lower value; viability: measured here: HepG2 viability without parasites
# [2] = signal quenchers or enhancers, Cy5 substrate/SSB – biochemical, NIH Clinical Collection, E. coli SSB, artefact control for HCV NS3 helicase inhibitor project (AID 743268); conditions: Cy5-oligo bound E. coli SSB, fluorescence interference
# [3] = system: Hepatitis C virus NS3 helicase; assay: blockers of NS3h binding to DNA – biochemical, fluorescence polarization, NIH Clinical Collection, primary screen (AID 743270); conditions: NS3 helicase binding to Cy5-dT15 DNA, stronger effect = higher value, concentration not given here
# [4] = biological target: Single-stranded DNA-binding protein (Escherichia coli (strain K12)) (UniProt P0AGE0); assay: SSB-ssDNA binding inhibitors – biochemical, fluorescence polarization, NIH Clinical Collection, counter-screen for HCV NS3 helicase inhibitor project (AID 743271; in the data active = inhibition above about 28%); conditions: E. coli SSB-DNA binding, stronger effect = higher value, concentration not given here
# [5] = compounds distorting NS3 helicase fluorescence signal – biochemical, NIH Clinical Collection, artefact control for HCV NS3 helicase inhibitor project (AID 743272); conditions: fluorescence interference counterscreen, HCV NS3 helicase assay; stronger effect = lower value;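 note: HCV NS3 helicase with a Cy5 labelled single stranded DNA probe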
# [6] = system: Neuropilin-2 / VEGF-C interaction (human); assay: small molecules blocking Neuropilin-2/VEGF-C interaction – biochemical, microplate binding format, z-score (AID 743281); conditions: microplate NRP2/VEGF-C binding assay; stronger effect = lower value
# [7] = modulation of C. elegans fzo-1 (AID 1259413);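 note: fzo-1 mutant C. elegans worms in liquid wells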; conditions: C. elegans fzo-1 modulator screen, mean read-out; stronger effect = higher value
# [8] = biological target: ATP-dependent translocase ABCB1 (Homo sapiens) (UniProt P08183); assay: P-glycoprotein substrate transport blockade – cell-based (AID 377; in the data active = fluorescence slope change above about 50%); conditions: MDR1-expressing cells, fluorescent substrate accumulation slope; stronger effect = higher value; concentration not given here
# [9] = compounds altering viability of human ES cells (AID 493140); conditions: human embryonic stem cell survival screen; stronger effect = higher value;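 note: cells exposed to compounds for four days before counting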
# [10] = system: Aerobactin synthetase IucA (Klebsiella pneumoniae); assay: inhibition of K. pneumoniae IucA enzyme – biochemical, Tocris library, absorbance (AID 1345561); conditions: purified IucA enzyme assay, absorbance (OD) read-out; stronger effect = lower value;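 tested at 8 µM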;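 note: 100% = enzyme without compound and 0% = no enzyme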
# [11] = viability loss with induced miR-34 in A549 – imaging, A549 dox-inducible miR-34, nuclei and caspase counts, primary screen (AID 1347080;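 active = compounds whose cell count with miR-34 switched on is under 0.7 times the count with it off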); conditions: A549 miR-34 inducible, Hoechst nuclei count, 48 h
# [12] = galactose survival enhancers in mitochondrial complex I cybrids – cell-based, galactose medium, ATP luminescence, primary screen (AID 1645843;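 active = z-score of at least 1.8 in each of two replicates, scored against plate mean and spread of sample wells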;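 note: positive z means more ATP and so rescue of galactose-driven cybrid death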); conditions: complex I mutant cybrid cells, 72 h, stronger effect = higher value
# [13] = compounds altering circadian rhythm period length – cell-based, LOPAC library, luminescence reporter (AID 2774); conditions: circadian reporter cells, at 7 µM, actives lie on both sides;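 note: values are relative to mean of DMSO wells on each plate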
# [14] = system: Hepatitis C virus NS3 helicase; assay: blockers of NS3h binding to ssDNA – biochemical, fluorescence polarization, LOPAC1280 library, primary screen (AID 687035; in the data active = inhibition above about 37%); conditions: Purified HCV NS3 helicase, Cy5-dT15 ssDNA binding fluorescence polarization; stronger effect = higher value; concentration not given here
# [15] = compounds altering Cy5-DNA-NS3h complex signal – biochemical, LOPAC1280, artefact control for HCV NS3 helicase inhibitor project (AID 687037); conditions: Cy5-DNA-NS3h complex fluorescence interference counterscreen
# [16] = blockers of cellular phospholipid synthesis – cell-based, LOPAC library, screen 4, primary screen (AID 1347384); conditions: animal cells, phospholipid biosynthesis inhibition screen; at 10 µM
# [17] = EMT-state selective cytotoxicity in co-culture – imaging, PC-3E GFP, TEM4-18 mCherry, primary screen (AID 1345086;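 active = compounds killing one labelled cell type while sparing the other, by normalised counts and ratio limits, not self-fluorescent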;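 for all read-outs here: cells exposed to compound for 72 h before imaging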;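 for red/green cell ratio (normalised): normalised mesenchymal count divided by normalised epithelial count so high means epithelial killing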); conditions: PC-3E GFP / TEM4-18 mCherry co-culture, imaging cell counts, at 1 µM; for red/green cell ratio (normalised): actives lie on both sides, counts scaled to control wells, 1 = unselective
# [18] = stronger effect = lower value, cell number ratio, induced over uninduced
# [19] = measured here: relative caspase fold change +Dox/-Dox
# [20] = measured here: total cells with miR-34 induction, stronger effect = lower value
# [21] = measured here: total cells without miR-34 induction
# [22] = measured here: epithelial PC-3E GFP cell survival
# [23] = measured here: mesenchymal TEM4-18 mCherry cell survival
# Sequence of ATP-dependent translocase ABCB1 (Homo sapiens) (P08183 whole entry, looked up): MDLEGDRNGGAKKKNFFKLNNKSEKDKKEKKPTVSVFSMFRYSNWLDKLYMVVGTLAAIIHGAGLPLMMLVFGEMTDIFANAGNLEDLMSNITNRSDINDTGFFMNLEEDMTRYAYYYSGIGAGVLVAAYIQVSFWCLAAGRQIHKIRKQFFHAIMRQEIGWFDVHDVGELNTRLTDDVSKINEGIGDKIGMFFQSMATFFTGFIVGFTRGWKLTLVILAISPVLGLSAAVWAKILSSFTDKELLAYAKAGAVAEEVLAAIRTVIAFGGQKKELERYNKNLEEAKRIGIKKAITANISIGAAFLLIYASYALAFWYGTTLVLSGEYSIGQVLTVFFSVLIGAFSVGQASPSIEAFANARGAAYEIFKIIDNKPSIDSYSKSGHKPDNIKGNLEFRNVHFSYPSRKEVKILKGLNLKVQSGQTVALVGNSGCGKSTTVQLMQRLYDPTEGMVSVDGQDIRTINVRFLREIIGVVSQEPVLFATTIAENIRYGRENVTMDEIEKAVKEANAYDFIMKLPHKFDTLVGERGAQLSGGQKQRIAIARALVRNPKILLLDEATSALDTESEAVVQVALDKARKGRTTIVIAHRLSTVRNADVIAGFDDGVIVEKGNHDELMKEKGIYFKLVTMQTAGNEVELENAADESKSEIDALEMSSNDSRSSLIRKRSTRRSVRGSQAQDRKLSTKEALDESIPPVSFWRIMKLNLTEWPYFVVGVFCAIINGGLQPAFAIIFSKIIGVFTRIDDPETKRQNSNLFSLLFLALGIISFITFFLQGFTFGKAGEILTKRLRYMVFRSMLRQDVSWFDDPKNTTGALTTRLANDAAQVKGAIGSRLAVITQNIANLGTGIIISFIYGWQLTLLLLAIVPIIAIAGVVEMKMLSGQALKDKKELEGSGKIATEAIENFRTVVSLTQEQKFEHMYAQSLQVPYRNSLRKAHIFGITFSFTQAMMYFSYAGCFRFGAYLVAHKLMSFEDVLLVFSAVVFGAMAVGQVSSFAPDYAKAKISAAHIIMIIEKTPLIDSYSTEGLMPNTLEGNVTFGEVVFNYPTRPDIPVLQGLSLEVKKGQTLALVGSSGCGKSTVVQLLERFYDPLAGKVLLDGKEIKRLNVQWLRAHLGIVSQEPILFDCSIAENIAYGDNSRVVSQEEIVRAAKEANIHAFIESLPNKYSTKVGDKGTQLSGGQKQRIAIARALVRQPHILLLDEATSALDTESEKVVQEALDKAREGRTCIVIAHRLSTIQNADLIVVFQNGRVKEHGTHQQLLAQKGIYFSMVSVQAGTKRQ
compound,measurement,setting,value
CC(=O)OC1C([N+]2(C)CCCCC2)C[C@H]2C3CC[C@H]4C[C@H](OC(C)=O)C([N+]5(C)CCCCC5)CC4(C)[C@H]3CCC12C (stereo partly drawn),parasite load remaining,[1],86.3% (inactive)
same,viability,[1],68.8%
same,fluorescence ratio,[2],0.94 (inactive)
same,inhibition,[3],-0.4% (inactive)
same,inhibition,[4],11.4% (inactive)
same,fluorescence ratio,[5],0.71 (active)
same,outcome,[6],inactive
same,mean signal,[7],283 (inactive)
C[C@H](CCC(=O)O)[C@H]1CC[C@H]2[C@@H]3[C@@H](O)C[C@@H]4C[C@H](O)CCC4(C)[C@H]3CCC12C (stereo partly drawn),mean signal,[7],253 (inactive)
COc1cccc2c1C(=O)c1c(O)c3c(c(O)c1C2=O)C[C@@](O)(C(C)=O)C[C@@H]3OC1CC(N)C(O)C(C)O1 (stereo partly drawn),fluorescence slope change,[8],95.8% (active)
same,survival,[9],2.17 (inactive)
same,parasite load remaining,[1],-2.09% (inactive) and 8.79% (inactive)
same,viability,[1],1.35% and 23.3%
same,fluorescence ratio,[2],1.07 (inactive)
same,inhibition,[3],6.82% (inactive)
same,inhibition,[4],3.34% (inactive)
same,fluorescence ratio,[5],0.55 (active)
same,mean signal,[7],273 (inactive)
same,remaining activity,[10],110% (inactive)
same,fold change,[11]; [18],1.08 (inactive) and 1.04 (inactive)
same,fold change,[11]; [19],0.669 and 0.978
same,cell count,[11]; [20],1690 and 2610
same,cell count,[11]; [21],1560 and 2520
same,z-score,[12],-1.5 (inactive) and -0.935 (inactive)
CO/N=C(/C(=O)N[C@@H]1C(=O)N2C(C(=O)O)=C(COC(N)=O)CS[C@H]12)c1ccco1,fluorescence slope change,[8],-2.3% (inactive)
same,survival,[9],3.92 (inactive)
same,mean signal,[7],235 (inactive)
CC(=O)OCC(=O)[C@@]1(O)CC[C@H]2[C@@H]3CCC4=CC(=O)C=CC4(C)[C@H]3[C@@H](O)CC21C (stereo partly drawn),mean signal,[7],224 (inactive)
CN1[C@@H](CC(=O)c2ccccc2)CCC[C@H]1C[C@H](O)c1ccccc1,period change,[13],-0.145 h (inactive)
same,survival,[9],11.3 (inactive)
same,parasite load remaining,[1],59.5% (inactive) and 70.7% (inactive) and 71% (inactive)
same,viability,[1],108% and 77.1% and 78.1%
same,inhibition,[14],0% (inactive)
same,fluorescence ratio (interference),[15],1 (inactive)
same,fluorescence ratio,[2],1.03 (inactive)
same,inhibition,[3],0.4% (inactive)
same,inhibition,[4],-0.1% (inactive)
same,fluorescence ratio,[5],1.03 (inactive)
same,z-score,[6],-0.358 (inactive)
same,mean signal,[7],245 (inactive)
same,remaining activity,[10],122% (inactive)
same,fold change,[11]; [18],1.06 (inactive) and 0.859 (inactive) and 0.83 (inactive)
same,fold change,[11]; [19],0.866 and 1.18 and 1.23
same,cell count,[11]; [20],11200 and 9030 and 8370
same,cell count,[11]; [21],10500 and 10100
same,outcome,[16],inactive
same,z-score,[12],-0.54 (inactive) and -0.495 (inactive)
CC(=O)O[C@H]1C[C@@H]2CC[C@@H]3[C@H](CCC4(C)[C@H]3C[C@H]([N+]3(C)CCCCC3)[C@@H]4OC(C)=O)C2(C)C[C@@H]1N1CCCCC1 (stereo partly drawn),outcome,[6],inactive
same,mean signal,[7],285 (inactive)
C=C1/C(=C\C=C2/CCCC3(C)[C@@H]([C@H](C)CCCC(C)(C)O)CC[C@@H]23)C[C@@H](O)C[C@@H]1O (stereo partly drawn),outcome,[6],inactive
same,mean signal,[7],260 (inactive)
C#C[C@]1(O)CC[C@H]2[C@@H]3CCc4cc(OC)ccc4[C@H]3CCC21C (stereo partly drawn),outcome,[6],inactive
same,mean signal,[7],241 (inactive)
CC[C@H]1OC(=O)[C@H](C)C(=O)[C@H](C)[C@@H](O[C@@H]2O[C@H](C)C[C@H](N(C)C)[C@H]2O)[C@](C)(OC)C[C@@H](C)C(=O)[C@H](C)[C@@H]2N(CCCCn3cnc(-c4cccnc4)c3)C(=O)OC21C (stereo partly drawn),outcome,[6],inactive
same,mean signal,[7],205 (inactive)
CO[C@H]1C=CO[C@@]2(C)Oc3c(C)c(O)c4c(O)c(c(/C=N/N5CCN(C6CCCC6)CC5)c(O)c4c3C2=O)NC(=O)/C(C)=C\C=C[C@H](C)[C@H](O)[C@@H](C)[C@@H](O)[C@@H](C)[C@H](OC(C)=O)[C@@H]1C,outcome,[6],inactive
same,mean signal,[7],288 (inactive)
CC12C=CC(=O)C=C1CC[C@@H]1[C@@H]2[C@@H](O)CC2(C)[C@H]1CC[C@]2(O)C(=O)COC(=O)CCC(=O)O (stereo partly drawn),outcome,[6],inactive
same,mean signal,[7],283 (inactive)
C=C1/C(=C\C=C2/CCCC3(C)[C@@H]([C@H](C)/C=C/[C@@H](O)C4CC4)CC[C@@H]23)C[C@@H](O)C[C@@H]1O (stereo partly drawn),outcome,[6],inactive
same,mean signal,[7],277 (inactive)
CCC(=O)O[C@]1(C(=O)SCF)[C@H](C)C[C@H]2[C@@H]3C[C@H](F)C4=CC(=O)C=CC4(C)[C@@]3(F)[C@@H](O)CC21C (stereo partly drawn),outcome,[6],inactive
same,mean signal,[7],245 (inactive)
CCOC(=O)O[C@]1(C(=O)OCCl)CC[C@H]2[C@@H]3CCC4=CC(=O)C=CC4(C)[C@H]3[C@@H](O)CC21C (stereo partly drawn),outcome,[6],inactive
same,mean signal,[7],256 (inactive)
C/C=C1/[C@H]2C=C(C)C[C@]1(N)c1ccc(=O)[nH]c1C2,outcome,[6],inactive
same,mean signal,[7],229 (inactive)
OC[C@H]1O[C@@H](n2cnc3c(N[C@H]4CCC[C@@H]4O)ncnc32)[C@@H](O)C1O (stereo partly drawn),parasite load remaining,[1],54.4% (inactive)
same,viability,[1],67.3%
same,fluorescence ratio,[2],1.01 (inactive)
same,inhibition,[3],-1.09% (inactive)
same,inhibition,[4],-2.76% (inactive)
same,fluorescence ratio,[5],0.98 (inactive)
same,z-score,[6],-0.495 (inactive)
same,mean signal,[7],261 (inactive)
CC(=O)O[C@H]1C[C@@H](OC(C)=O)C(C)(C)C2C[C@@H](OC(C)=O)[C@]3(C)C(CC[C@@]4(C)[C@H](c5ccoc5)OC(=O)[C@H]5O[C@]543)[C@]21C (stereo partly drawn),red/green cell ratio (normalised),[17],1.1 (inactive)
same,normalised cell number,[17]; [22],0.93
same,normalised cell number,[17]; [23],1.02
COC(=O)/C=C/C(C)=C/C=C/C(C)=C/C=C/C=C(C)/C=C/C=C(C)/C=C/C(=O)O,red/green cell ratio (normalised),[17],0.81 (inactive)
same,normalised cell number,[17]; [22],1.29
same,normalised cell number,[17]; [23],1.05
OC[C@H]1O[C@@H](n2cnc3c(NC4CCCC4)nc(Cl)nc32)[C@@H](O)C1O (stereo partly drawn),parasite load remaining,[1],65.4% (inactive)
same,viability,[1],67.2%
same,fluorescence ratio,[2],0.94 (inactive)
same,inhibition,[3],-2.84% (inactive)
same,inhibition,[4],-1.97% (inactive)
same,fluorescence ratio,[5],0.97 (inactive)
same,z-score,[6],-0.619 (inactive)
same,mean signal,[7],256 (inactive)
C#C[C@]1(O)CC[C@H]2[C@@H]3[C@H](C)CC4=C(CCC(=O)C4)[C@H]3CCC21C (stereo partly drawn),outcome,[6],inactive
same,mean signal,[7],249 (inactive)
COC(=O)[C@]12Oc3c(c(O)cc4c3C3C=C[C@]5(C4)C(=C(O)c4c(O)cc(C)cc4[C@@H]5OC(C)=O)C3=O)C(O)=C1C(=O)C=C[C@@H]2O,red/green cell ratio (normalised),[17],0.99 (inactive)
same,normalised cell number,[17]; [22],0.87
same,normalised cell number,[17]; [23],0.86
C#C[C@]1(O)CC[C@H]2[C@@H]3CCc4cc(O)ccc4[C@H]3CCC21C (stereo partly drawn),outcome,[6],inactive
same,mean signal,[7],242 (inactive)
C[C@@H]1C[C@H]2[C@@H]3CCC4=CC(=O)C=CC4(C)[C@@]3(F)[C@@H](O)CC2(C)[C@H]1C(=O)CO (stereo partly drawn),outcome,[6],inactive
same,mean signal,[7],245 (inactive)
COc1cccc2c1C(=O)OCc1cc(C)cc(O)c1O2,red/green cell ratio (normalised),[17],0.9 (inactive)
same,normalised cell number,[17]; [22],1.17
same,normalised cell number,[17]; [23],1.05
CC12CCC(=O)C=C1CC[C@@H]1[C@@H]2[C@@H](O)CC2(C)[C@@H](C(=O)CO)CC[C@@H]12 (stereo partly drawn),outcome,[6],inactive
same,mean signal,[7],250 (inactive)
CC[C@H](O)c1oc(=O)cc(OC)c1C,red/green cell ratio (normalised),[17],0.96 (inactive)
same,normalised cell number,[17]; [22],1.01
same,normalised cell number,[17]; [23],0.97
COc1cc(OC)c2c(=O)c(OC)c(-c3ccccc3)oc2c1,red/green cell ratio (normalised),[17],0.85 (inactive)
same,normalised cell number,[17]; [22],1.32
same,normalised cell number,[17]; [23],1.13
O=C(O)CCCCCCCC(O)C(O)CCCCCCO (stereo not drawn),red/green cell ratio (normalised),[17],1.02 (inactive)
same,normalised cell number,[17]; [22],1.11
same,normalised cell number,[17]; [23],1.13
CC(=O)OC12CO[C@@H]1C[C@H](O)[C@@]1(C)C(=O)[C@H](O)C3=C(C)[C@@H](OC(=O)[C@H](O)[C@@H](NC(=O)OC(C)(C)C)c4ccccc4)CC(O)([C@@H](OC(=O)c4ccccc4)[C@H]21)C3(C)C (stereo partly drawn),outcome,[6],inactive
same,mean signal,[7],256 (inactive)
CC(C)(C)NC(=O)[C@H]1CC[C@H]2[C@@H]3CC[C@H]4NC(=O)C=CC4(C)[C@H]3CCC12C (stereo partly drawn),outcome,[6],inactive
same,mean signal,[7],247 (inactive)
CC(=O)[C@H]1CC[C@H]2[C@@H]3CCC4=CC(=O)CCC4(C)[C@H]3CCC12C (stereo partly drawn),outcome,[6],inactive
same,mean signal,[7],279 (inactive)
